# Bioassay records deposited in PubChem by several laboratories.
# Sampled rows, rich in hits. Any-hit rate of the full collection: about 4.3%.
# esBAF inh: Bmi1 luciferase reporter increase in mESCs, primary screen, esBAF inhibitor project, mouse ES cells, Bmi1 luciferase knock-in, single point; 24 h; 100% = twice the neutral-well signal; AID 602393, 2012; reporter increase, % at 12.5 µM; 2% of 350,000 active; in the data active means activation above about 40%;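 further: a rise in the Bmi1 reporter signal indicates esBAF inhibition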
# SMARCA2 act: SMARCA2 (BRM) function activators, primary screen, cell-based, luminescence, high throughput. activation, % at 9.1 µM. 1% of 370,000 active. MG213 cells, MMTV-luciferase reporter, dexamethasone, overnight; in the data active means activation above about 7.8%
# Wnt act: Wnt/beta-catenin pathway activators, primary screen, cell-based, plate reader, single point; Wnt/beta-catenin reporter cell assay, activator; activation, % at 9.35 µM; 1.2% of 300,000 active; AID 743398, 2014; in the data active means activation above about 30%, passing the limit was not always enough
# MITF act: activators of MITF-driven TRPM1 promoter reporter, primary screen, cell-based, SK-MEL-5, luciferase, single point; SK-MEL-5 TRPM1-promoter luciferase, 24 h; % of positive control, neutral wells = 0; activation, % at 12.5 µM; 0.75% of 300,000 active; AID 588334, 2011;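 active means mean activation of at least 80% with every replicate also reaching 80%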
# HSF-1 act: HSF-1 activators, primary screen, NIH3T3-HGL cells, MG132 stress, luminescence, single point | activation, % at 9 µM | 1.7% of 300,000 active | NIH3T3-HGL HSF-1 luciferase reporter, 8 h; 100% = twice DMSO control signal;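 active means mean replicate activation of at least 50% with a set share of replicates each reaching 50%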
# HSF1 inh: HSF1 inhibitors in luciferase reporter cells, primary screen, cell-based, NIH3T3, luminescence. NIH3T3-HGL HSE-luciferase, MG132-induced, luminescence 8 h; hits give low values. AID 2098, 2009. 0.77% of 300,000 active. activity change, negative = inhibition, % at 7.5 µM (by protocol);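 active means more than half of replicate wells show activity change below -50%, luminescence cut by over half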;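 further: luciferase reports HSF-1 transcriptional activity via heat shock element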
# A number is an active result; 0 = inactive; ? = inconclusive; - = not tested or not shown.
SMILES,esBAF inh,SMARCA2 act,Wnt act,MITF act,HSF-1 act,HSF1 inh
O=C(Nc1ncc(Cc2cccc(Cl)c2Cl)s1)C1CCCO1 (centres undefined),85,0,44,133,58,0
COc1ccc(C(=O)Nn2c(SCC(=O)NCc3ccccc3)nc3ccccc3c2=O)cc1,-,0,-,-,0,-61
O=C(C#Cc1ccccc1)c1ccco1,0,0,0,0,0,-96
Cc1ccc(Oc2ccc(Cl)cc2NC(=O)c2cnccn2)cc1,0,0,-,0,0,0
COc1ccc(Cc2c(-c3cccc(Br)c3)nc3ccc(Cl)cn23)c(C)c1,58,0,0,-,-,-
O=C(C[C@@H]1CC[C@@H]2[C@H](COC[C@H](O)CN2Cc2cccc(C(F)(F)F)c2)O1)NCc1ccccc1,0,-,-,-,-,-
CC(C)(c1ccccc1)c1ccc(OCc2ccc(C(=O)O)o2)cc1,0,0,38,88,-,-
CC(C)CC#Cc1ccc2c(c1)O[C@H](CN(C)CC1CCOCC1)[C@H](C)CN([C@H](C)CO)S2(=O)=O,0,-,-,-,-,-
C/C(=N\NC(=O)c1ccccn1)C12CC3CC(CC(C3)C1)C2,49,0,0,0,0,0
Cc1ccc2nc(CSc3nc(C)ccc3C#N)[nH]c2c1,0,0,0,0,0,-59
N#Cc1nc(COc2cccc(Cl)c2)oc1NCc1ccco1,51,0,0,0,0,0
CC(=O)c1ccc(-n2c(SCC(=O)c3c[nH]c4ccccc34)nc3ccccc3c2=O)cc1,-,0,45,0,0,0
Oc1c(Br)cc(Br)cc1/C=N/NC(=S)N[C@H]1CC2C=CC1C2 (some centres undefined),-,0,0,-,0,0
CCN(CC)Cc1c(O)ccc2cc(-c3nc4ccccc4n3C)c(=O)oc12,0,0,0,0,68,0
COc1ccc(C2OC3=C(Nc4cc(C)c(C)cc4N3)C2=O)cc1 (centres undefined),56,0,0,0,0,0
COc1ccc(S(=O)(=O)Nc2ccc3c(c2)C(=O)N([C@H](C)CO)C[C@@H](C)[C@@H](CN(C)C(=O)c2ccncc2)OCCCC[C@@H](C)O3)cc1,0,-,-,-,-,-
O=C(Nc1cccc(Cl)c1)Nc1ccc(Cl)cn1,-,0,-,0,0,0
O=C(NCC1CCCO1)c1cc(-c2ccccc2F)no1 (centres undefined),56.8,0,0,0,0,0
COc1ccc(N=Nc2nc3ccc(Br)cc3n2C)cc1,52,0,-,0,0,0
CCOC(=O)c1c(C)[nH]c(N=Nc2ccc(C)cc2)c1C,62,0,-,124,?,0
O=C(C[C@@H]1C=C[C@@H](NC(=O)Cc2ccccn2)[C@H](CO)O1)NCCc1ccccc1,0,-,-,-,-,-
Cc1ccc(-c2nn(C)c(=O)c3ccccc23)cc1S(=O)(=O)NCCN(C)C,-,0,0,0,0,-61
CC(=O)Nc1ccc2c(c1)C(=O)N(C)[C@H]1CC[C@H](CC(=O)NCc3ccccc3)O[C@H]1CO2,0,-,-,-,-,-
CCNC(=S)Nc1cccc(S(=O)(=O)Nc2ccccc2OC)c1,0,0,33,0,0,0
O=C(CSc1ccccc1)N1CCN(c2ccccn2)CC1,0,0,-,0,0,0
SMILES,esBAF inh,SMARCA2 act,Wnt act,MITF act,HSF-1 act,HSF1 inh
COc1cc(/C=C/C(=O)Nc2nc3ccc(S(=O)(=O)NC(C)C)cc3s2)cc(OC)c1OC,-,0,-,0,0,0
O=C(COc1ccccc1)Nc1cccc(-c2nnc(-c3ccccc3)o2)c1,-,0,-,0,0,0
Cc1ccc(-c2cc(-c3ccccc3C)[nH]n2)c(O)c1,0,0,-,0,-,-
C[C@H](CO)N1C[C@H](C)[C@@H](CN(C)C(=O)Cc2ccncc2)Oc2cc(C#CC3CCCC3)ccc2S1(=O)=O,0,-,-,-,-,-
COc1ccc(/C(O)=C2\C(=O)C(=O)N(CCN(C)C)C2c2cccc(OC)c2OC)cc1 (centres undefined),0,9.6,0,0,0,0
C[C@@H]1CN([C@H](C)CO)C(=O)c2cc(NS(=O)(=O)c3cn(C)cn3)ccc2O[C@@H](C)CCCCO[C@@H]1CN(C)Cc1ccc(C(=O)O)cc1,0,-,-,-,-,-
CC(C)(C)c1ccc(O)c(/C=N\O)c1,0,0,0,0,0,0
COc1ccc(CCn2c(-c3ccc(Cl)cc3)n[nH]c2=S)cc1OC,-,0,0,0,0,0
N#Cc1c(NC(=S)NC(=O)c2ccccc2)sc2c1CCC2,49,0,0,0,0,0
COc1cccc(CNc2ccc3c(c2)ncn3C)c1OC,0,0,0,0,0,0
CC1CCC(NC(=O)C2CCN(c3c4c(nc5ncnn35)CCC4)CC2)CC1 (centres undefined),41.3,-,-,-,0,0
